The values below come from PubChem BioAssay (NCI).

About 83,000 compounds went through this panel and 20% of them were active in at least one assay; those are over-represented in the sample as a whole.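 Each cell line was grown in a 96-well plate and treated with one concentration of compound for 48 hours. Values below 10 were considered active.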 A number with no mark means an inactive call. Activity calls are given as the source filed them.

Test systems include NCI-H23 lung; NCI-H226 lung; NCI-H322M lung; HOP-62 NSCLC; NCI-H460 lung; HOP-92 NSCLC; NCI-H522 lung; A549/ATCC NSCLC; 786-0 renal; COLO 205 colon; DU-145 prostate; K-562 leukemia; MALME-3M melanoma; MDA-MB-231 breast; RXF 393 renal; SF-268 CNS; SF-295 CNS; SF-539 CNS; UACC-257 melanoma; M14 melanoma.
Holding throughout (experiment): NCI-60 one-dose screen, 48 h (100 = growth as untreated, 0 = no growth, -100 = all killed)
What all share (details): 10 µM unless noted

As for `CC(=O)O[C@H]1C(=O)[C@@]2(C)[C@H]([C@H](OC(=O)c3ccccc3)[C@]3(O)C[C@H](OC(=O)[C@H](OC(=O)OC[C@@H]4COC(C)(C)O4)[C@@H](NC(=O)c4ccccc4)c4ccccc4)C(C)=C1C3(C)C)[C@]1(OC(C)=O)CO[C@@H]1C[C@@H]2O`, the growth in the experiment with NCI-H23 lung is 19.9%; in the experiment on NCI-H226 lung it was 60.4%; with NCI-H322M lung, 14.4%; with HOP-62 NSCLC, 19.3%; in the experiment on NCI-H460 lung it was 3.59% (active); in the experiment on HOP-92 NSCLC it was 64.6%. Moreover, the growth in the experiment with NCI-H522 lung was 1.08% (active); in the experiment on A549/ATCC NSCLC it was 11.9%; with 786-0 renal, 19.4%; in the experiment on COLO 205 colon, -28.4% (active); in the experiment on DU-145 prostate, 6.23% (active); with K-562 leukemia, 13.8%. The growth with MALME-3M melanoma is 28.9%; in the experiment with MDA-MB-231 breast, 2.49% (active); in the experiment on RXF 393 renal, -9.73% (active); with SF-268 CNS, 32%; with SF-295 CNS, -7.77% (active); in the experiment with SF-539 CNS, -9.82% (active). The results for the growth in the experiment with UACC-257 melanoma and with M14 melanoma were 50.1% and -20% (active), respectively.
With `Fc1ccc2c(c1)c(-c1nc(-c3c[nH]c4ncccc34)cs1)cn2CCN1CCOCC1`, the growth in the experiment on NCI-H23 lung was 60%; in the experiment on NCI-H226 lung, 49.2%; with NCI-H322M lung, 77.2%; in the experiment with HOP-62 NSCLC, 39.3%; in the experiment with NCI-H460 lung, 59.8%; in the experiment on HOP-92 NSCLC, 18.8%. Also, the growth in the experiment on NCI-H522 lung is 44.5%; with A549/ATCC NSCLC it was 52.1%; with 786-0 renal it was 71.6%; in the experiment with COLO 205 colon, 38.4%; with DU-145 prostate it was 77%; in the experiment with K-562 leukemia, 18.6%. For the same molecule, the growth in the experiment with MALME-3M melanoma is 74.2%; in the experiment with MDA-MB-231 breast it was 42.6%; with RXF 393 renal it was 61.6%; with SF-268 CNS, 56.6%; in the experiment on SF-295 CNS it was 62%; with SF-539 CNS it was 55.1%. Besides, the growth in the experiment on UACC-257 melanoma was 97.2%; in the experiment on M14 melanoma it was 41.6%.
`O=NN1CCCc2cccc(O)c21`: the growth in the experiment with NCI-H23 lung is -6.22% (active); in the experiment on NCI-H226 lung it was 76.5%; in the experiment with NCI-H322M lung, 41.8%; in the experiment on HOP-62 NSCLC it was 31.9%; with NCI-H460 lung, 4.79% (active); in the experiment with HOP-92 NSCLC, 71.6%. The growth in the experiment on NCI-H522 lung was -21.7% (active); with A549/ATCC NSCLC it was 37.6%; in the experiment with 786-0 renal it was 27.2%; in the experiment with COLO 205 colon, 94%; in the experiment with DU-145 prostate it was 10.8%; in the experiment with K-562 leukemia, 9.43% (active). Moreover, the growth in the experiment on MALME-3M melanoma was 38.3%; in the experiment with MDA-MB-231 breast, 78.8%; in the experiment with RXF 393 renal, -4.04% (active); in the experiment with SF-268 CNS, 27.8%; in the experiment on SF-295 CNS, 31%; in the experiment with SF-539 CNS, -32.8% (active). Moreover, the values for the growth in the experiment with UACC-257 melanoma and in the experiment on M14 melanoma were 57.4% and 22.2%, respectively.
On to `O=[N+]([O-])c1cc([N+](=O)[O-])c(Nn2c3ccccc3c3ccccc32)c([N+](=O)[O-])c1`, for which the growth with NCI-H23 lung was -3.12% (active); with NCI-H226 lung, -1.91% (active); with NCI-H322M lung, 2.33% (active); with HOP-62 NSCLC, -11.8% (active); in the experiment with NCI-H460 lung, 3.43% (active); with HOP-92 NSCLC, -28.1% (active). Besides, the growth in the experiment with NCI-H522 lung is -25.4% (active); in the experiment with A549/ATCC NSCLC, 4.97% (active); with 786-0 renal, 0.775% (active); in the experiment on COLO 205 colon it was -65.2% (active); in the experiment with DU-145 prostate it was 22.7%; in the experiment with K-562 leukemia it was 6.42% (active). Besides, the growth with MALME-3M melanoma was -16.2% (active); in the experiment on MDA-MB-231 breast, -6.81% (active); with RXF 393 renal, -4.31% (active); with SF-268 CNS, 16.2%; in the experiment on SF-295 CNS, -47.6% (active); in the experiment with SF-539 CNS, 8.26% (active). For the same molecule, the growth in the experiment with UACC-257 melanoma is -22.6% (active); in the experiment on M14 melanoma it was 1.91% (active).
Regarding `CC1=C(O)[C@@](C)(CCCCC[C@H](C)CCCCc2ccc(O)cc2)OOC1=O`, the growth in the experiment on NCI-H23 lung is 85.2%; with NCI-H226 lung, 107%; in the experiment with NCI-H322M lung, 94.6%; with HOP-62 NSCLC it was 91.1%; with NCI-H460 lung, 108%; in the experiment on HOP-92 NSCLC it was 75.2%. The growth with NCI-H522 lung was 64.5%; in the experiment on A549/ATCC NSCLC, 96.9%; in the experiment with 786-0 renal, 105%; in the experiment with COLO 205 colon it was 107%; with DU-145 prostate, 113%; in the experiment on K-562 leukemia it was 94.4%. The growth in the experiment with MALME-3M melanoma was 87.3%; in the experiment with MDA-MB-231 breast it was 85.2%; with RXF 393 renal it was 111%; in the experiment on SF-268 CNS, 110%; in the experiment on SF-295 CNS, 90.4%; with SF-539 CNS, 101%. The growth with UACC-257 melanoma was 89.8%; in the experiment on M14 melanoma, 96.6%.
Consider `CCOC(=O)[C@@H](C)C[C@H](Cc1ccccc1)NC(=O)c1nc([C@@H](C[C@H](C(C)C)N(C)C(=O)[C@@H](NC(=O)[C@H]2CCCCN2C)C(C)C)OC(C)=O)sc1CCOCc1ccccc1`, for which the growth in the experiment on NCI-H23 lung was 14.7%; in the experiment with NCI-H226 lung, -80.6% (active); in the experiment on NCI-H322M lung, 11.9%; with HOP-62 NSCLC it was -42.7% (active); in the experiment with NCI-H460 lung, -54.8% (active); in the experiment on HOP-92 NSCLC it was -16.5% (active). Further, the growth in the experiment on NCI-H522 lung was -49.2% (active); in the experiment on A549/ATCC NSCLC, -31.1% (active); in the experiment with 786-0 renal it was -38.6% (active); in the experiment with COLO 205 colon, -70.9% (active); with DU-145 prostate, -27.3% (active); in the experiment on K-562 leukemia, -31.4% (active). The growth in the experiment with MALME-3M melanoma is -77.4% (active); in the experiment on MDA-MB-231 breast it was -49.8% (active); in the experiment with RXF 393 renal it was -14.2% (active); in the experiment on SF-268 CNS it was -38% (active); with SF-295 CNS it was -33.6% (active); in the experiment with SF-539 CNS, -69.2% (active). Besides, the growth in the experiment on UACC-257 melanoma is -7.85% (active); in the experiment with M14 melanoma it was -57.1% (active).
Regarding `CCOP(=O)(NC[C@H]1O[C@](O)(CO)[C@@H](O)[C@@H]1O)OCC`, the growth was 97.4% in the experiment with NCI-H23 lung; 75.9% in the experiment on NCI-H226 lung; 112% in the experiment on NCI-H322M lung; 91% in the experiment on HOP-62 NSCLC; 105% in the experiment on NCI-H460 lung; 93.1% with HOP-92 NSCLC. Also, the growth was 88.3% in the experiment on NCI-H522 lung; 96.6% in the experiment on A549/ATCC NSCLC; 99.8% in the experiment on 786-0 renal; 102% in the experiment on COLO 205 colon; 105% with DU-145 prostate; 97.5% with K-562 leukemia. For the same molecule, the growth is 89.1% with MALME-3M melanoma; 94.3% in the experiment on MDA-MB-231 breast; 96.4% in the experiment on RXF 393 renal; 94.4% with SF-268 CNS; 104% in the experiment on SF-295 CNS; 96.3% in the experiment on SF-539 CNS. Besides, the growth was 98.4% in the experiment on UACC-257 melanoma and 93.1% in the experiment with M14 melanoma.
